# Measurements reported in PubChem BioAssay (NCATS).
# Values without a mark were called inactive. Inconclusive results are not listed. Where a call stands in place of a potency, no number is given. Active and inactive are the calls of the source. Unless noted, calls come from the whole dose curve; as a rule, active = well fitted curve in the direction sought with a large enough effect; inconclusive = small, poorly fitted or top-dose-only effect, or another doubt; inactive = no such curve, though single readings can be large; an effect the other way counts as inactive or inconclusive.
# Tests used:
# [1] = target: Tumor susceptibility gene 101 protein (Homo sapiens) (UniProt Q99816); test: qHTS Assay for Iinhibitors of HIV-1 Budding by Blocking the Interaction of PTAP/TSG101: Hit Validation (AID 651600); note: nearly all actives have a fitted effect of over 70% in size; note: potency is the fitted concentration of half-maximal effect
# Sequence of Tumor susceptibility gene 101 protein (Homo sapiens) (Q99816 whole entry, looked up): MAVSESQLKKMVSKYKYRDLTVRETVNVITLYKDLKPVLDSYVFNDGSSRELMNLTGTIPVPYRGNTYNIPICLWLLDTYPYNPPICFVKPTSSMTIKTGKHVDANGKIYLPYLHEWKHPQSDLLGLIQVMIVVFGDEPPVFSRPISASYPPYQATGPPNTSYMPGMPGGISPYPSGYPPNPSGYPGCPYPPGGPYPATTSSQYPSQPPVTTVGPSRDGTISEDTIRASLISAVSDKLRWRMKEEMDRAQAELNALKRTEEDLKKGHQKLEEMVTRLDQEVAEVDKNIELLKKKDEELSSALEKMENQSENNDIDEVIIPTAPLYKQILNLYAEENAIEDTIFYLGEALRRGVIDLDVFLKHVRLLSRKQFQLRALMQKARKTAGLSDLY
# In short: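 Measuring PTAP–Tsg101 interaction by FP: protein at 10 uM and fluorescent peptide at 50 nM (final), buffer 10 mM HEPES pH 7.5 with 0.15 M NaCl, 3 mM EDTA, 0.1 mM TCEP, 0.01% Tween 20; 20 min incubation, r.t.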
# [2] = target: Rap guanine nucleotide exchange factor 3 (Homo sapiens) (UniProt O95398); test: Confirmatory qHTS for antagonist of cAMP-regulated guanine nucleotide exchange factor 3 (EPAC1) (AID 1645880); conditions: EPAC1 Rap1B-BODIPY-GDP exchange, fluorescence; activity, negative = inhibition: at 115 µM (top of the series); note: nearly all actives have a fitted effect of over 55% in size
# Sequence of Rap guanine nucleotide exchange factor 3 (Homo sapiens) (O95398 whole entry, looked up): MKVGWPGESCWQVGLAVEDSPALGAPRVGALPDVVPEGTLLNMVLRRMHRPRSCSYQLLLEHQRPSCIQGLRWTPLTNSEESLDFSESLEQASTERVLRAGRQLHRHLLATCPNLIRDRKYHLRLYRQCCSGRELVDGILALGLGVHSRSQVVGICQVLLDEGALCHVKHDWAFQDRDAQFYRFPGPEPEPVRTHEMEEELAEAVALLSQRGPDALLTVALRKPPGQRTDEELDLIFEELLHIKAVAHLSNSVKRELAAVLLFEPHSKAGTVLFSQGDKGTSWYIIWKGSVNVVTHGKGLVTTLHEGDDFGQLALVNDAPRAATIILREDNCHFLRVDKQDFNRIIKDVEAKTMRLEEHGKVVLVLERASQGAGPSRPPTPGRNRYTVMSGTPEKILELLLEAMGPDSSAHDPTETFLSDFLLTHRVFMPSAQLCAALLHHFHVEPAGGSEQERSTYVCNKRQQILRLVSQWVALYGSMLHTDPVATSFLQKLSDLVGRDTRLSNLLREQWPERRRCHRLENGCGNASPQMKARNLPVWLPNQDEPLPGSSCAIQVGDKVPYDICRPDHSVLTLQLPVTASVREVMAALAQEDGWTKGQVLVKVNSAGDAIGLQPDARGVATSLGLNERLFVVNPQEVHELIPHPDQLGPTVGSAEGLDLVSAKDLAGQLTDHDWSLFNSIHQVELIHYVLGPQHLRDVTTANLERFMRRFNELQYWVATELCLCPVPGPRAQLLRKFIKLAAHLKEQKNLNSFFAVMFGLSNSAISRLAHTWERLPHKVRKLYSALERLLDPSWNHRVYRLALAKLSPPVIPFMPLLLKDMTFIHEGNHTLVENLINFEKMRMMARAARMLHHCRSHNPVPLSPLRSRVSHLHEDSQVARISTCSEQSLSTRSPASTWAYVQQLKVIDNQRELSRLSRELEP
# In short: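 Nucleotide exchange uses 100 nM EPAC1, 250 nM RAP1B-BODIPY-GDP and 50 uM GDP, with compounds in a concentration-titration series. After 5 min at room temperature, fluorescence (480 nm ex/540 nm em) is read every 5 min for 30 min. Data are normalized to control ATA and DMSO.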
# [3] = target: Rap guanine nucleotide exchange factor 4 (Homo sapiens) (UniProt Q8WZA2); test: Confirmatory qHTS for agonist of cAMP-regulated guanine nucleotide exchange factor 4 (EPAC2) (AID 1645884);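 note: nucleotide exchange releases bodipy-GDP from Rap1 and this lowers its fluorescence; nearly all actives have a fitted effect of over 65% in size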; note: potency is the fitted concentration of half-maximal effect
# Sequence of Rap guanine nucleotide exchange factor 4 (Homo sapiens) (Q8WZA2 whole entry, looked up): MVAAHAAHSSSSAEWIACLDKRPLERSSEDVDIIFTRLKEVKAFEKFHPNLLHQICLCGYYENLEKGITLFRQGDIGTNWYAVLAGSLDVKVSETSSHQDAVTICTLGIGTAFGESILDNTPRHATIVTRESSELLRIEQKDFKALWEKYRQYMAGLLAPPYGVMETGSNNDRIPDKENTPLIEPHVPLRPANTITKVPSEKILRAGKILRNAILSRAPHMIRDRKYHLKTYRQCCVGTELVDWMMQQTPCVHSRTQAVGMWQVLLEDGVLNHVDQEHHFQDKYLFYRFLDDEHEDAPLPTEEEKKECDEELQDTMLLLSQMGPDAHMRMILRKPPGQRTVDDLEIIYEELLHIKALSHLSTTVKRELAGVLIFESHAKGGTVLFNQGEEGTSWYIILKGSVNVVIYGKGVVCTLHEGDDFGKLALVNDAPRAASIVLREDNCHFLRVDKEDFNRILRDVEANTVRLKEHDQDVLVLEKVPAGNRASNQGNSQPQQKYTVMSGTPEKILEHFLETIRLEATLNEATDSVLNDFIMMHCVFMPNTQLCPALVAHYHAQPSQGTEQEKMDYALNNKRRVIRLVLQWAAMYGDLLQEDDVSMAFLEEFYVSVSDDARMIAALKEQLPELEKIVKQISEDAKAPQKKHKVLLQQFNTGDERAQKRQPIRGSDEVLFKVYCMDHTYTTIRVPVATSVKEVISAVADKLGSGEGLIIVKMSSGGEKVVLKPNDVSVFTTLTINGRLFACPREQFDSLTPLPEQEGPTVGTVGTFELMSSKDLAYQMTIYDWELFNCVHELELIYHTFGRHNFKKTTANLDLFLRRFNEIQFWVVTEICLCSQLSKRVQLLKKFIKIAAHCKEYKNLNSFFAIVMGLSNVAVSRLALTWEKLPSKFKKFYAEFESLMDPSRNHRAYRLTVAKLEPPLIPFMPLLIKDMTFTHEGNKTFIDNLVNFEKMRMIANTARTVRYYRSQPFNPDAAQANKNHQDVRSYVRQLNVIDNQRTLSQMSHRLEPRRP
# [4] = target: Rap guanine nucleotide exchange factor 4 (Homo sapiens) (UniProt Q8WZA2); test: Confirmatory qHTS for antagonist of cAMP-regulated guanine nucleotide exchange factor 4 (EPAC2) (AID 1645885); note: nearly all actives have a fitted effect of over 25% in size; note: potency is the fitted concentration of half-maximal effect
# [5] = target: Rap guanine nucleotide exchange factor 3 (Homo sapiens) (UniProt O95398); test: Counterscreen qHTS for antagonist of cAMP-regulated guanine nucleotide exchange factor 3 (EPAC1) (AID 1645888);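 note: fluorescence loss as bound BODIPY-GDP is released from Rap1B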
# In short: (§1)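 Rap1B-BODIPY-GDP 250 nM + GDP 50 uM; cpds 7-pt, final 9.74 nM–152 uM (activator mode) or from 7.32 nM upwards (inhibitor mode); RT; FI 480/540 nm at 5 and 30 min, then ± cAMP, reread.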
# [6] = target: Rap guanine nucleotide exchange factor 3 (Homo sapiens) (UniProt O95398); test: Counterscreen qHTS for agonist of cAMP-regulated guanine nucleotide exchange factor 3 (EPAC1) (AID 1645889); note: nearly all actives have a fitted effect of over 40% in size; note: potency is the fitted concentration of half-maximal effect
# In short: as §1
# [7] = Stat Signaling Pathway (AID 446; active = well fitted curve in either direction with a large enough effect, not every such curve was filed as active;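 note: ME-180 cervical cancer cells given 40 pM IL-6 alongside compound; SIE-controlled beta-lactamase reporter measured as 460/530 nm FRET emission ratio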)
# In short: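 IL-6/STAT signaling read in ME-180 cells via an SIE beta-lactamase reporter. Stimulus was 40 pM IL-6 (its AC50) for 5 hrs, so both activation and inhibition register.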
# [8] = target: Glucocorticoid receptor (Homo sapiens) (UniProt P04150); test: GR-GFP Redistribution (AID 450;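 active = compounds whose dose series gives a full or clear partial fitted curve of increased nuclear translocation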; note: potency is the fitted concentration of half-maximal effect); conditions: U2OS GR-GFP nuclear translocation, laser cytometry, 2 h
# Sequence of Glucocorticoid receptor (Homo sapiens) (P04150 whole entry, looked up): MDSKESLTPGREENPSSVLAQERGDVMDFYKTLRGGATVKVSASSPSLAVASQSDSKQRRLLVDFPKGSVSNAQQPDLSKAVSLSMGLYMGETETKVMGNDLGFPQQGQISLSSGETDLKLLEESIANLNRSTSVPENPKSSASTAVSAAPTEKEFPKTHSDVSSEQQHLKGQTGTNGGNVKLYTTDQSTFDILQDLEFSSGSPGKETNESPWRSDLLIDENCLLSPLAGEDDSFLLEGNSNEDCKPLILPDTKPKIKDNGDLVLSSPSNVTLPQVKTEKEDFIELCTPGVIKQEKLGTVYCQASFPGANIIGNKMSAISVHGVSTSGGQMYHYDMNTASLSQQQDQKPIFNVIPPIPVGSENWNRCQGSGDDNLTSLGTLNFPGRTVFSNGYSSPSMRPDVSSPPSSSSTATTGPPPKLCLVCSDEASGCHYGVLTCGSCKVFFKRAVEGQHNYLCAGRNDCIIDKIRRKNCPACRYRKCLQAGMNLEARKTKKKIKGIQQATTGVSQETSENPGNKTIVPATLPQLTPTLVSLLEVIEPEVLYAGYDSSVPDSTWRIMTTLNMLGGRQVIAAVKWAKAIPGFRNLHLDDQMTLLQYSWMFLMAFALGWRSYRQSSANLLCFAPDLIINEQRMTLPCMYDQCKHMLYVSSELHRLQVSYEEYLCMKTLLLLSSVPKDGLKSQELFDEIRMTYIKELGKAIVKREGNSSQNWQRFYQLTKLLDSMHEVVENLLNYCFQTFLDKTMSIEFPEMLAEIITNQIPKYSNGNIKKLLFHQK
structure (smiles),measurement,setting,value
CCN1CCc2c(sc(NC(=O)CSc3ccccc3)c2-c2nc3ccccc3s2)C1,Potency,[1],inactive
same,Potency,[2],inactive
same,Potency,[3],inactive
same,Potency,[4],3.79 µM (active)
same,Potency,[5],inactive
Cc1n[nH]c(C)c1N1C(=O)c2cccc3c(N4CCCCCC4)ccc(c23)C1=O,Potency,[1],20.6 µM (active)
same,Potency,[2],inactive
same,Potency,[3],112 µM (active)
same,Potency,[4],inactive
same,Potency,[5],inactive
same,Potency,[6],12.6 µM (active)
COc1ccccc1NC(=O)c1sc2nc(Cc3ccccc3)cc(C(F)(F)F)c2c1N,Potency,[1],13 µM (active)
same,Potency,[2],inactive
same,activation,[3],"-0.606% [at 17.1 µM, percent relative to cAMP agonist control]"
same,Potency,[4],inactive
same,"activity change, negative = inhibition",[5],-9.81% [at 30.8 µM]
CCC1(c2ccccc2)NC(=O)N(CC(=O)Nc2ccc(OC)nc2)C1=O (configuration not stated),Potency,[1],18.3 µM (active)
same,Potency,[2],inactive
same,activation,[3],"15.1% [at 17.1 µM, percent relative to cAMP agonist control]"
same,Potency,[4],inactive
same,"activity change, negative = inhibition",[5],-15.6% [at 30.8 µM]
same,activation,[6],14.8% [at 30.8 µM]
CCN(CC)c1ccc(/C=C(\C#N)C(=O)c2ccc(Br)cc2)cc1,Potency,[1],inactive
same,Potency,[2],inactive
same,Potency,[3],112 µM (active)
same,Potency,[4],inactive
same,Potency,[5],inactive
Oc1ccc2nnc3c(Br)cnn3c2c1,Potency,[1],16.3 µM (active)
same,Potency,[2],inactive
same,Potency,[3],112 µM (active)
same,Potency,[4],inactive
same,Potency,[5],inactive
O=c1oc2c3c4c(cc2c(C(F)(F)F)c1CCN1CCOCC1)CCCN4CCC3,outcome,[7],inactive
same,Potency,[8],> 20.6 µM
same,Potency,[2],inactive
same,Potency,[3],100 µM (active)
same,Potency,[4],inactive
same,Potency,[5],inactive
same,Potency,[6],17.8 µM (active)
COc1cccc2c1C(=O)c1c(O)c3c(c(O)c1C2=O)CC(O)(C(=O)CO)CC3OC1CC(N(C)C)C(O)C(C)O1 (configuration not stated),Potency,[1],4.61 µM (active)
same,Potency,[2],inactive
same,activation,[3],"8.33% [at 17.1 µM, percent relative to cAMP agonist control]"
same,Potency,[4],inactive
same,"activity change, negative = inhibition",[5],33.3% [at 30.8 µM]
CCOC(=O)C1=C(C)NC(SC)=C(C#N)C1CC(C)C (configuration not stated),Potency,[2],inactive
same,Potency,[3],inactive
same,Potency,[4],inactive
same,Potency,[6],inactive
Cc1cccc(N2C(=O)c3cccc4c(N)ccc(c34)C2=O)c1,Potency,[1],2.31 µM (active)
same,Potency,[2],inactive
same,Potency,[3],112 µM (active)
same,Potency,[4],84.9 µM (active)
same,Potency,[6],70.8 µM (active)
COc1ccc2noc3c2c1C(=O)c1ccccc1-3,Potency,[2],inactive
same,Potency,[3],112 µM (active)
same,Potency,[4],inactive
same,Potency,[6],20 µM (active)
